Unmarked numbers belong to inactive results.
These targets were tested with ClCC(=O)N1CCCC1=O (assay: log2 ratio of Biotin-Ahx-Ub-VS probe labelling (fragment/DMSO); higher = less target engagement (more negative = stronger competition), active = hit call of the paper (q ≤ 0.05, log2 ratio ≤ -1)). Conditions: compound concentration: 200 uM; treatment time: 3 h.
Method: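 Competitive ABPP in HEK293T cell lysate. Lysates were treated with each chloroacetamide fragment at 200 µM for 3 h, then with Biotin-Ahx-Ub-VS (0.5 µM, 1 h), NeutrAvidin-enriched and analysed by diaPASEF LC-MS/MS. Protein LFQ was median-normalised; average log2 ratio is fragment/DMSO from an unpaired t-test (n=3 treated, n=44 DMSO). Hits: q ≤ 0.05, log2 ratio ≤ -1, unique peptides ≥ 2.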

UniProt Q9UPU5, sequence (Q9UPU5 whole entry): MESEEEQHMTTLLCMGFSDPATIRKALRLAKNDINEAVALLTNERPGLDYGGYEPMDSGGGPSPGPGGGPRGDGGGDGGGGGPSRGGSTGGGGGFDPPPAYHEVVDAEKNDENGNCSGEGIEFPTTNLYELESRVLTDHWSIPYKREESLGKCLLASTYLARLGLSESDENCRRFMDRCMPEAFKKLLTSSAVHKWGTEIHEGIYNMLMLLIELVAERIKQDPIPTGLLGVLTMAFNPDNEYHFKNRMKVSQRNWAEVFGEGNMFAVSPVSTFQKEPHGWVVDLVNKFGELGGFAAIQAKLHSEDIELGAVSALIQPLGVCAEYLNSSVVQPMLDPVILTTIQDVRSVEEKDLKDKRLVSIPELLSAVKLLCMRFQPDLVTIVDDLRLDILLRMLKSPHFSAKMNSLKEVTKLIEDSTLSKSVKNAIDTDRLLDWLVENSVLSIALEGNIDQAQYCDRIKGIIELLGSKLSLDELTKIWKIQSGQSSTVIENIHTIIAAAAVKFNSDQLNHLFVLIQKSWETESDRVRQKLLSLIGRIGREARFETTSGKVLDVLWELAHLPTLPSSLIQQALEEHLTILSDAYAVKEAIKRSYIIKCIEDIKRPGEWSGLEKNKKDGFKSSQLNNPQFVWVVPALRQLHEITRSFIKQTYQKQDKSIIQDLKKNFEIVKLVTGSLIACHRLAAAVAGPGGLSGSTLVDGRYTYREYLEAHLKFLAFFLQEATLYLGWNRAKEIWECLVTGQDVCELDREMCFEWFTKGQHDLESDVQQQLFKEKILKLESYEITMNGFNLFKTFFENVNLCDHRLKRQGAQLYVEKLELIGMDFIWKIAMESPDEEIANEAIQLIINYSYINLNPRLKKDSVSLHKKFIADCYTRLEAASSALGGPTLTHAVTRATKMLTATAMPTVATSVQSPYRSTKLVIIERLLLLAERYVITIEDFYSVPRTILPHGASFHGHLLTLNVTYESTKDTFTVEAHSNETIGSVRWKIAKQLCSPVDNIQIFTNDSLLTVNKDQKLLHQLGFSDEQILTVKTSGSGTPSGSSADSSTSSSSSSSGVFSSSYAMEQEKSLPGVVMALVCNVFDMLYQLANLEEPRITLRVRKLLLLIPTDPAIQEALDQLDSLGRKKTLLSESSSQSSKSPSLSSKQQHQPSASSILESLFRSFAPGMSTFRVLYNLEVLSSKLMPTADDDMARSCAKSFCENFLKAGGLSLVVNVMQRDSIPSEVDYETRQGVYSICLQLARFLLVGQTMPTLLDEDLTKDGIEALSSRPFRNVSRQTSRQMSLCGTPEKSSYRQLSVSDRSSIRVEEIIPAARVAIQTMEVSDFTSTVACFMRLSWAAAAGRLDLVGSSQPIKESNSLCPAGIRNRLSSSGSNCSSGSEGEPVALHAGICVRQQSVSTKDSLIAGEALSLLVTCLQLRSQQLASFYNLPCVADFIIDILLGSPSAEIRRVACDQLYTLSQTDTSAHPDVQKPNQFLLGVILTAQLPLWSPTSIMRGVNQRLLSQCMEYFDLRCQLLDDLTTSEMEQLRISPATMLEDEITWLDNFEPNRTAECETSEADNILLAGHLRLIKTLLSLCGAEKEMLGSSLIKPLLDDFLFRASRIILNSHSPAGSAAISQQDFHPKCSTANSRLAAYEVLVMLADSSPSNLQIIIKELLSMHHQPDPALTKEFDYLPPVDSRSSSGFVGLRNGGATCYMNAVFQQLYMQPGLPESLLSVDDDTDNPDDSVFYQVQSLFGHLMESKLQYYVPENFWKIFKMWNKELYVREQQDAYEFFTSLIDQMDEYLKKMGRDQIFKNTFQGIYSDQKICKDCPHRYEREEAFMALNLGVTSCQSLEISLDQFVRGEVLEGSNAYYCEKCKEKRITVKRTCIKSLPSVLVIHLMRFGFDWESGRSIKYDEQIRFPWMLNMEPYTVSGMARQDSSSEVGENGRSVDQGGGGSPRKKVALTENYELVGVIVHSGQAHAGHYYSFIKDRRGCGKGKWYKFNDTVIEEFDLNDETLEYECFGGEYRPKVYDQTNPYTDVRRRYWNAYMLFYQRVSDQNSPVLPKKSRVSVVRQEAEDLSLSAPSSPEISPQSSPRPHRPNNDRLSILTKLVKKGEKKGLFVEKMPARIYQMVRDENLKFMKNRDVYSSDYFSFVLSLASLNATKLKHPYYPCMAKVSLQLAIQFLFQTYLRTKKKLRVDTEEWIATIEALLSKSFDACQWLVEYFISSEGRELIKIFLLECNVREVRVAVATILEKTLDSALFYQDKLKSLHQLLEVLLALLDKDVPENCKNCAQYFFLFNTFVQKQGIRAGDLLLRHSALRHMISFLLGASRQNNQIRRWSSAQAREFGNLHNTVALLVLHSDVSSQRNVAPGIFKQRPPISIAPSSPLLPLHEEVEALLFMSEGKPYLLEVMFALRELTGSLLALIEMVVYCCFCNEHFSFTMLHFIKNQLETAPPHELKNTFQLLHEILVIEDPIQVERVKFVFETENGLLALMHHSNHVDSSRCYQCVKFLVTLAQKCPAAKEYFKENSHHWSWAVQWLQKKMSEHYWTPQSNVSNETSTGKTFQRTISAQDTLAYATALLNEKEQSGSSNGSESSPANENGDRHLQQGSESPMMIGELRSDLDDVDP
UniProt Q96FW1, sequence (Q96FW1 whole entry): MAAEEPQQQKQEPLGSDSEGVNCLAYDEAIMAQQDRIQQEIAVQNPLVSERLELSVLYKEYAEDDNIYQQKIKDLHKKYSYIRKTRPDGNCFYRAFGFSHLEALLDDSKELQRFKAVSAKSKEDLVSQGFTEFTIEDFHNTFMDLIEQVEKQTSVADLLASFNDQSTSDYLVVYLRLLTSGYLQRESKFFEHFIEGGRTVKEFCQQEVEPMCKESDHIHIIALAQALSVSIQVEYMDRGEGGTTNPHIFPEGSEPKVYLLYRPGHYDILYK
UniProt Q9UPT9, sequence (Q9UPT9 whole entry): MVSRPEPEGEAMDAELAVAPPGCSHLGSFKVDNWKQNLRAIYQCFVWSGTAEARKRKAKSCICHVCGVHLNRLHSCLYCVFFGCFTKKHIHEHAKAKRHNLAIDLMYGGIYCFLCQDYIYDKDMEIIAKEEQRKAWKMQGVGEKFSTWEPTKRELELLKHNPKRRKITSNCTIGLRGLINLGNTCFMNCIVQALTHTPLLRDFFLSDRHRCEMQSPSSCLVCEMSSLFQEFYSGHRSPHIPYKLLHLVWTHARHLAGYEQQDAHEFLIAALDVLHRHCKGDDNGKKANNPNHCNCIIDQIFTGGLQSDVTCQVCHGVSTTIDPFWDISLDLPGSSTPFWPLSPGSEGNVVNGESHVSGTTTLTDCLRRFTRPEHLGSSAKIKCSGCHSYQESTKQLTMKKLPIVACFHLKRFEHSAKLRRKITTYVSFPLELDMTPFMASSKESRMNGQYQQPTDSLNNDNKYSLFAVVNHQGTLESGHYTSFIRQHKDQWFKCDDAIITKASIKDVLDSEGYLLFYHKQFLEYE
UniProt O00487, sequence (O00487 whole entry): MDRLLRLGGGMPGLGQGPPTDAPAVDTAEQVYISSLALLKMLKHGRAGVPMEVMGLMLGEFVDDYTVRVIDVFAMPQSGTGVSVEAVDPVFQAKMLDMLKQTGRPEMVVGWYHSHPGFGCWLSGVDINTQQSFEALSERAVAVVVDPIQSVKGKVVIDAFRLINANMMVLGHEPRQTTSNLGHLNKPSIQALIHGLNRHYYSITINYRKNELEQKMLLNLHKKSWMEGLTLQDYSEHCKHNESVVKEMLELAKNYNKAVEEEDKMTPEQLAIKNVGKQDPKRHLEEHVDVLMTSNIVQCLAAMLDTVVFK
UniProt Q9NUU6, sequence (Q9NUU6 whole entry): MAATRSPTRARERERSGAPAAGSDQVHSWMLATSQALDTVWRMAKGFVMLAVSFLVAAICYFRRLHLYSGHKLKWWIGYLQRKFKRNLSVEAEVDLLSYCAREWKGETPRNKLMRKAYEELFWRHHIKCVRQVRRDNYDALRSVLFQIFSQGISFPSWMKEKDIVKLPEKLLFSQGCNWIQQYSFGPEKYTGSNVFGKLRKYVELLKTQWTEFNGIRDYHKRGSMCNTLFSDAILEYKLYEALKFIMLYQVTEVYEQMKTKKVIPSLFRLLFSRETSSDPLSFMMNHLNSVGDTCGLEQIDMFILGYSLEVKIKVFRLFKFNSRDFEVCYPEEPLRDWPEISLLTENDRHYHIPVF
UniProt P15374, sequence (P15374 whole entry): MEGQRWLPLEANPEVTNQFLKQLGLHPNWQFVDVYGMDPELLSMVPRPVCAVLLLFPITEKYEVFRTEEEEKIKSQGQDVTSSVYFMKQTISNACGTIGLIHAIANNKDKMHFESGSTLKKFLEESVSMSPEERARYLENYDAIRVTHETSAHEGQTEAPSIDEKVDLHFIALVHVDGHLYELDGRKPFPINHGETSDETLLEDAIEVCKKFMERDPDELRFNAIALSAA
UniProt P51665, sequence (P51665 whole entry): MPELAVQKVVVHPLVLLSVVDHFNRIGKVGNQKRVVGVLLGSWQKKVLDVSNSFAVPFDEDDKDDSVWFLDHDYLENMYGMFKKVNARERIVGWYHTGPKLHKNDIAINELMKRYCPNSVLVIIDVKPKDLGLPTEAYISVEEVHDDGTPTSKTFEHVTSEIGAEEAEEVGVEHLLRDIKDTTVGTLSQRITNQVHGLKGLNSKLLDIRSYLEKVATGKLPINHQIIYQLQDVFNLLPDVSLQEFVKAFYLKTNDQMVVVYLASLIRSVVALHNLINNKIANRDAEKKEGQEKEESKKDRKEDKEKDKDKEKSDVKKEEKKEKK
UniProt O15372, sequence (O15372 whole entry): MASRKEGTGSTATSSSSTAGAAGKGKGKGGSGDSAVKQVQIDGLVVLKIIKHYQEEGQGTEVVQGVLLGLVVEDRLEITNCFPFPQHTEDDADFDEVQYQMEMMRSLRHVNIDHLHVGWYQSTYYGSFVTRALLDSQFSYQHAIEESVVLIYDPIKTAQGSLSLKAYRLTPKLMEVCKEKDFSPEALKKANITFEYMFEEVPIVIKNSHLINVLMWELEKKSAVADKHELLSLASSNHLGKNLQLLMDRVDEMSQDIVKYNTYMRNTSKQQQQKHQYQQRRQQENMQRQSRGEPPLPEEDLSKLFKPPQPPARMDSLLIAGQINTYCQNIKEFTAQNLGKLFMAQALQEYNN

Target | log2 ratio of Biotin-Ahx-Ub-VS probe labelling
PSMD7 (UniProt P51665) | -0.274
UniProt Q9UGI0 | -0.149
USP54 (UniProt Q70EL1) | -0.396
USP47 (UniProt Q96K76) | -0.175
USP5 (UniProt P45974) | -0.246
USP36 (UniProt Q9P275) | -0.0906
UCHL1 (UniProt P09936) | -0.746
OTUD4 (UniProt Q01804) | -0.294
UniProt O00507 | -0.733
OTUD7B (UniProt Q6GQQ9) | -0.251
BAP1 (UniProt Q92560) | -0.142
USP24 (UniProt Q9UPU5) | -0.396
USP48 (UniProt Q86UV5) | -0.22
USP46 (UniProt P62068) | -0.141
UniProt O00487 | 0.00332
USP9X (UniProt Q93008) | -0.16
USP25 (UniProt Q9UHP3) | -0.183
OTUB1 (UniProt Q96FW1) | -0.0612
USP28 (UniProt Q96RU2) | -0.413
UCHL3 (UniProt P15374) | 0.027

Target | log2 ratio of Biotin-Ahx-Ub-VS probe labelling
USP34 (UniProt Q70CQ2) | -0.582
USP10 (UniProt Q14694) | -0.0833
VCPIP1 (UniProt Q96JH7) | -0.53
OTUD5 (UniProt Q96G74) | -0.377
PRPF8 (UniProt Q6P2Q9) | 0.106
ATXN3 (UniProt P54252) | -0.301
USP39 (UniProt Q53GS9) | 0.0278
USP42 (UniProt Q9H9J4) | -0.218
USP14 (UniProt P54578) | -0.184
USP22 (UniProt Q9UPT9) | -0.616
USP4 (UniProt Q13107) | -0.146
USP19 (UniProt O94966) | -0.376
USP7 (UniProt Q93009) | -0.135
UniProt P51784 | -0.126
YOD1 (UniProt Q5VVQ6) | -0.311
EIF3H (UniProt O15372) | 0.0752
FAM105A (UniProt Q9NUU6) | -0.739
USP15 (UniProt Q9Y4E8) | -0.378
USP16 (UniProt Q9Y5T5) | -0.298
UniProt Q5T2D3 | -0.924
